# Source: PubChem BioAssay (NCATS)
# Inconclusive results are not listed. A call without a number means that no potency is given here. Unmarked numbers belong to inactive results. Calls of active or inactive are those of the source. Calls follow the shape of the dose curve; as a rule, active = well fitted curve in the direction sought with a large enough effect; inconclusive = small, poorly fitted or top-dose-only effect, or another doubt; inactive = no such curve, though single readings can be large; an effect the other way counts as inactive or inconclusive.
# Tests used:
# [1] = target: Rap guanine nucleotide exchange factor 3 (Homo sapiens) (UniProt O95398); assay: Confirmatory qHTS for antagonist of cAMP-regulated guanine nucleotide exchange factor 3 (EPAC1) (AID 1645880); details: EPAC1 Rap1B-BODIPY-GDP exchange, fluorescence; series mostly up to 115 µM; also: nearly all actives have a fitted effect of over 55% in size; also: potency is read from the fitted curve at half-maximal effect
# Summary of the method: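 Released BODIPY-GDP fluoresces less than Rap1-bound BODIPY-GDP; the signal is followed at 480/540 nm at 5-min intervals over 30 min, after 5 min at room temperature. Reactions contain 100 nM EPAC1, 250 nM RAP1B-BODIPY-GDP and 50 uM GDP; results are normalized to ATA and DMSO.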
# [2] = target: Rap guanine nucleotide exchange factor 3 (Homo sapiens) (UniProt O95398); assay: Confirmatory qHTS for agonist of cAMP-regulated guanine nucleotide exchange factor 3 (EPAC1) (AID 1645881); details: EPAC1 Rap1B BODIPY-GDP exchange fluorescence; series mostly up to 154 µM; also: nearly all actives have a fitted effect of over 75% in size; also: potency is read from the fitted curve at half-maximal effect;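 as to activation: EPAC1 catalysed release of BODIPY-GDP from Rap1B seen as fluorescence loss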
# [3] = target: Rap guanine nucleotide exchange factor 4 (Homo sapiens) (UniProt Q8WZA2); assay: Confirmatory qHTS for agonist of cAMP-regulated guanine nucleotide exchange factor 4 (EPAC2) (AID 1645884); details: EPAC2 GEF activity, Rap1B-BODIPY-GDP fluorescence; series mostly up to 154 µM;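 also: nucleotide exchange releases bodipy-GDP from Rap1 and this lowers its fluorescence; nearly all actives have a fitted effect of over 65% in size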
# [4] = target: Rap guanine nucleotide exchange factor 4 (Homo sapiens) (UniProt Q8WZA2); assay: Confirmatory qHTS for antagonist of cAMP-regulated guanine nucleotide exchange factor 4 (EPAC2) (AID 1645885); details: EPAC2 Rap1B-BODIPY-GDP exchange fluorescence, biochemical; series mostly up to 12.7 µM; also: nearly all actives have a fitted effect of over 25% in size; also: potency is read from the fitted curve at half-maximal effect
# [5] = target: Rap guanine nucleotide exchange factor 3 (Homo sapiens) (UniProt O95398); assay: Counterscreen qHTS for antagonist of cAMP-regulated guanine nucleotide exchange factor 3 (EPAC1) (AID 1645888); details: Rap1B-BODIPY-GDP nucleotide exchange, fluorescence; series mostly up to 154 µM
# Summary of the method: (§1)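 Measured: fluorescence of BODIPY-GDP bound to Rap1B, which falls as exchange proceeds. Conditions include 50 uM competing GDP, 5 and 30 min reads, and a later cAMP challenge for antagonist detection.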
# [6] = target: Rap guanine nucleotide exchange factor 3 (Homo sapiens) (UniProt O95398); assay: Counterscreen qHTS for agonist of cAMP-regulated guanine nucleotide exchange factor 3 (EPAC1) (AID 1645889); details: EPAC1 Rap1B-BODIPY-GDP exchange, fluorescence; series mostly up to 154 µM; also: nearly all actives have a fitted effect of over 40% in size; also: potency is read from the fitted curve at half-maximal effect
# Summary of the method: as §1
# Chain of Rap guanine nucleotide exchange factor 4 (Homo sapiens) (Q8WZA2 whole entry, looked up): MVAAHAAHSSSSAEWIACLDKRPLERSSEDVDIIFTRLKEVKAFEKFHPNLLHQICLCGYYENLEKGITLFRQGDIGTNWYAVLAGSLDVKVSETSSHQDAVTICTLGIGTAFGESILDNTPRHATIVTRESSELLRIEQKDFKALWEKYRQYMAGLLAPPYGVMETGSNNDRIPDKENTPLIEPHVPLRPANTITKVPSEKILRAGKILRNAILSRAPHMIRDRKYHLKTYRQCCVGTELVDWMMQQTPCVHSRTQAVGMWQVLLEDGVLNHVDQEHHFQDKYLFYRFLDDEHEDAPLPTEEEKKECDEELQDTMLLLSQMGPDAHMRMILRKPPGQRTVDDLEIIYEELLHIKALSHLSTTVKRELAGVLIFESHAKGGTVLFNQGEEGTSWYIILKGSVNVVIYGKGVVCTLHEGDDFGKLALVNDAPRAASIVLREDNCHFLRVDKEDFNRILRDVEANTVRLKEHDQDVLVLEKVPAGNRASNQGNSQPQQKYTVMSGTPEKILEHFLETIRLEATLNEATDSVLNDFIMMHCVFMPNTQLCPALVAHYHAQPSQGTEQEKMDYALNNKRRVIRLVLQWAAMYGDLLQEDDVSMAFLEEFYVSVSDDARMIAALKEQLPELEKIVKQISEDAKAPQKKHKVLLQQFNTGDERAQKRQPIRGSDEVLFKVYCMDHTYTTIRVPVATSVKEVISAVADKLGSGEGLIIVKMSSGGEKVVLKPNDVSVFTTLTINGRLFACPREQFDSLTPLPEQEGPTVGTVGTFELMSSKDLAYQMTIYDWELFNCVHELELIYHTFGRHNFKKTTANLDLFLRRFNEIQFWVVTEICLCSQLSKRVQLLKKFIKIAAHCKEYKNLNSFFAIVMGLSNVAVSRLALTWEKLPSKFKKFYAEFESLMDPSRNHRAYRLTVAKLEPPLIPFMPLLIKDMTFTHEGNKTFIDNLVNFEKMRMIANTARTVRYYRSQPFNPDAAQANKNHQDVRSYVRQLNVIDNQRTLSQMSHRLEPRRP
# Chain of Rap guanine nucleotide exchange factor 3 (Homo sapiens) (O95398 whole entry, looked up): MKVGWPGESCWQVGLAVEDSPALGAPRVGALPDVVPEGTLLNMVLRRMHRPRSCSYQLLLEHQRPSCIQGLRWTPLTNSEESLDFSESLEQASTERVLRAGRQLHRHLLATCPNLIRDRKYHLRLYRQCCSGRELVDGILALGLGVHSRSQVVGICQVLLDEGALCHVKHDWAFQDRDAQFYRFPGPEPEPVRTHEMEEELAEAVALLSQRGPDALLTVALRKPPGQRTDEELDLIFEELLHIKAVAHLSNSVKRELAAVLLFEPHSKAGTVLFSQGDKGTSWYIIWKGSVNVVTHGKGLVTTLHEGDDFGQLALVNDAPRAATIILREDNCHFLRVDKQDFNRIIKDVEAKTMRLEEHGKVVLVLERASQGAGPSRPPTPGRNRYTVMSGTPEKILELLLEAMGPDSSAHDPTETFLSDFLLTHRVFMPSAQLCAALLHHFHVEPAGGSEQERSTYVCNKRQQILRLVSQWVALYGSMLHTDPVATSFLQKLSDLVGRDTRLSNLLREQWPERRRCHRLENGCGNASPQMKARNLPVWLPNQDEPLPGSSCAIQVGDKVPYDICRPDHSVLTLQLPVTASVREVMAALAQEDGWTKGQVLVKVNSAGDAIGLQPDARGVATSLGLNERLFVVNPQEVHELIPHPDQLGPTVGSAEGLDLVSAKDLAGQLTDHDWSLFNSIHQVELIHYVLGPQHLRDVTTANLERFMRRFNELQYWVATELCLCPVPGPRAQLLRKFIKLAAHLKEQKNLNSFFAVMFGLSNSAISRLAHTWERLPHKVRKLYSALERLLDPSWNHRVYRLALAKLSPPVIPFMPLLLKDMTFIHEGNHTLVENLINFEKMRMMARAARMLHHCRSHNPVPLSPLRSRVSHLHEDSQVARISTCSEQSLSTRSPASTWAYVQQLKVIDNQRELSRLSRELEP
Compound,Potency [1],Potency [2],Potency [3],Potency [4],Potency [5],Potency [6],activation [3],"activity change, negative = inhibition [5]",activation [6]
O=C(O)C(c1ccccc1)N1C(=O)/C(=C\c2ccc(-c3ccccc3Cl)o2)SC1=S (configuration not stated),inactive,inactive,inactive,inactive,inactive,inactive,,,
COc1ccc(C(CC(=O)N2CCOCC2)c2c(OC)cc(OC)c3c(-c4ccccc4)cc(=O)oc23)cc1 (configuration not stated),37.9 µM (active),inactive,inactive,inactive,inactive,inactive,,,
Cc1ccc2c(c1)C=CC(C#N)N2C(=O)c1ccccc1 (configuration not stated),inactive,inactive,inactive,inactive,inactive,inactive,,,
Cc1cc2[nH]c(=O)c(=O)[nH]c2cc1S(=O)(=O)Nc1cccc(Cl)c1,42.6 µM (active),inactive,inactive,inactive,inactive,inactive,,,
CCOc1nc(C)cc(C)c1S(=O)(=O)c1ccc(Cl)cc1,inactive,inactive,,inactive,,,"-7.98% [at 17.1 µM, percent relative to cAMP agonist control]",0.426% [at 30.8 µM],9.26% [at 30.8 µM]
Cc1cccc(/C(N)=N/OC(=O)Cc2cccc3ccccc23)c1,inactive,inactive,,inactive,,,"2.49% [at 17.1 µM, percent relative to cAMP agonist control]",-15.4% [at 30.8 µM],-1.93% [at 30.8 µM]
CCC(C)NC(=O)Cn1c(=O)n(CCCCCC(=O)Nc2ccccc2)c(=O)c2sccc21 (configuration not stated),inactive,inactive,inactive,inactive,inactive,inactive,,,
CC1(C(=O)NS(=O)(=O)c2ccc(Cl)s2)CCN1C(=O)C1(c2ccc(Cl)cc2)CCC1 (configuration not stated),9.53 µM (active),inactive,inactive,8.49 µM (active),inactive,inactive,,,
Cn1cc(C(C[N+](=O)[O-])c2ccccc2)c2ccccc21 (configuration not stated),inactive,inactive,,inactive,,,"0.148% [at 17.1 µM, percent relative to cAMP agonist control]",-4.06% [at 30.8 µM],13.8% [at 30.8 µM]
COc1ccc(C(=O)N2CCc3cc(OC)c(OC)cc3C2c2ccc(OC)c(OC)c2)cc1 (configuration not stated),inactive,inactive,,inactive,,,"5.17% [at 17.1 µM, percent relative to cAMP agonist control]",-5.18% [at 30.8 µM],15.1% [at 30.8 µM]
O=C(O)CN1C(=O)/C(=C\c2cccc(OCc3ccccc3F)c2)SC1=S,42.6 µM (active),inactive,inactive,84.9 µM (active),inactive,inactive,,,
O=C1CC(c2ccccc2C(F)(F)F)c2c(c3ccccc3[nH]c2=O)O1 (configuration not stated),inactive,inactive,inactive,inactive,inactive,inactive,,,
COc1ccccc1C1SCCN1S(C)(=O)=O (configuration not stated),inactive,inactive,inactive,inactive,inactive,inactive,,,
N#CC1=C(O)C(c2ccccc2)n2c1nc(=O)c1ccccc12 (configuration not stated),inactive,inactive,,inactive,,,"0.476% [at 17.1 µM, percent relative to cAMP agonist control]",1.23% [at 30.8 µM],1.1% [at 30.8 µM]
CCc1nc2c(OCc3ccc(OC(F)F)cc3)cccn2c1N(C)C(=O)c1ccc(OC)cc1,inactive,inactive,inactive,inactive,inactive,inactive,,,
O=C(O)CN1C(=O)/C(=C\c2ccccc2OCc2ccc(Cl)cc2Cl)SC1=S,44.7 µM (active),inactive,,inactive,,,"-0.613% [at 17.1 µM, percent relative to cAMP agonist control]",-18.8% [at 30.8 µM],3.68% [at 30.8 µM]
COCCNC(=O)CSc1nc2cc3c(cc2c(=O)n1CCCCCC(=O)NCc1ccc(OC)cc1)OCO3,inactive,inactive,inactive,inactive,inactive,inactive,,,
C=CCOc1ccc(C(c2c(C(=O)O)[nH]c3ccccc23)c2c(C(=O)O)[nH]c3ccccc23)cc1,33.8 µM (active),inactive,inactive,inactive,inactive,inactive,,,
CC(=O)c1ccc(N2CCN(C(=O)C3CCCN(S(=O)(=O)c4c(C)[nH]c(=O)[nH]c4=O)C3)CC2)cc1 (configuration not stated),inactive,inactive,inactive,inactive,inactive,inactive,,,
O=C(Cc1ccccc1)NCC(=O)N1CCC1,inactive,inactive,inactive,inactive,inactive,inactive,,,
Cc1ccc(C2(C)NC(=O)N(CC(=O)Nc3ccccc3N3CCCCC3)C2=O)cc1 (configuration not stated),inactive,inactive,inactive,inactive,inactive,inactive,,,

Compound,Potency [1],Potency [2],Potency [3],Potency [4],Potency [5],Potency [6],activation [3],"activity change, negative = inhibition [5]",activation [6]
Cc1c(CCC(=O)O)c(=O)oc2cc(OCc3ccc(Br)cc3)ccc12,inactive,inactive,inactive,inactive,inactive,inactive,,,
CCCC1CC(c2csc(N)n2)CCO1 (configuration not stated),inactive,inactive,inactive,inactive,inactive,inactive,,,
COC(=O)c1c(SC)nc2ccccc2c1OCc1cc(C)ccc1C,inactive,inactive,inactive,inactive,inactive,inactive,,,
CCC(C)Sc1c(C(C)C)cnc2c1c(=O)n(C)c(=O)n2C (configuration not stated),inactive,inactive,inactive,inactive,inactive,inactive,,,
CCN(CC)c1ccc(C(=O)OCC(=O)NCC2CCCO2)cc1 (configuration not stated),inactive,inactive,,inactive,,,"4.19% [at 17.1 µM, percent relative to cAMP agonist control]",-1.2% [at 30.8 µM],25.8% [at 30.8 µM]
N=C1/C(=C\c2ccc(OC(=O)c3ccccc3Cl)cc2)C(=O)N=C2SC(N3CCOCC3)=NN12,19 µM (active),inactive,inactive,inactive,inactive,inactive,,,
CC(C)CNC(=O)c1[nH]c(C(F)(F)F)nc1-c1ccccc1,inactive,inactive,,inactive,,,"3.83% [at 17.1 µM, percent relative to cAMP agonist control]",-17.1% [at 30.8 µM],30.5% [at 30.8 µM]
COc1ccc(/C=C2\SC(=S)N(NS(=O)(=O)c3ccc(C)cc3)C2=O)c(OC)c1,14.1 µM (active),inactive,,inactive,,,"6.75% [at 17.1 µM, percent relative to cAMP agonist control]",7.67% [at 30.8 µM],20% [at 30.8 µM]
CCc1nc2c(OCc3ccc(C(=O)OC)cc3)cccn2c1N(C)C(=O)CC(C)C,inactive,inactive,inactive,inactive,inactive,inactive,,,
CC1(C)CC(=O)c2sc(N3CCCCC3)nc2C1,inactive,inactive,inactive,75.7 µM (active),inactive,inactive,,,
CN1CCS/C1=C/C=C1\SC(=S)N(CC(=O)O)C1=O,inactive,50.1 µM (active),,inactive,,14.1 µM (active),"15.2% [at 17.1 µM, percent relative to cAMP agonist control]",62.8% [at 30.8 µM],
CCC(=O)N1CCc2cc(OC)c(OC)cc2C1COc1ccccc1OC (configuration not stated),inactive,inactive,inactive,inactive,inactive,,,,4.46% [at 30.8 µM]
COC(=O)C(C)N(C(=O)c1ccc(Cl)cc1)c1c(C)cccc1C (configuration not stated),inactive,inactive,inactive,inactive,inactive,inactive,,,
COC(=O)c1sccc1NS(=O)(=O)c1ccccc1[N+](=O)[O-],inactive,inactive,,inactive,,,"-1.71% [at 17.1 µM, percent relative to cAMP agonist control]",-0.412% [at 30.8 µM],33.8% [at 30.8 µM]
COc1ccc(/C=C2/SC(=S)N(NS(=O)(=O)c3ccccc3)C2=O)cc1,39.8 µM (active),inactive,,inactive,,,"-0.663% [at 17.1 µM, percent relative to cAMP agonist control]",-9.92% [at 30.8 µM],-1.02% [at 30.8 µM]
Cc1ccc(NC(=O)CN2C(=O)N/C(=C/c3ccccc3OCc3cccc(C(=O)O)c3)C2=O)cc1,31.6 µM (active),inactive,,inactive,,,"-10.8% [at 17.1 µM, percent relative to cAMP agonist control]",-1.86% [at 30.8 µM],5.98% [at 30.8 µM]
Cc1cc(S(=O)(=O)Nc2ccccc2C)ccc1F,inactive,inactive,inactive,13.5 µM (active),inactive,inactive,,,
Nc1c(C(=O)c2ccccc2)sc2nsc(SCCN3CCOCC3)c12,inactive,inactive,inactive,inactive,inactive,inactive,,,
COc1ccc(C=NNc2ccc([N+](=O)[O-])cc2S(=O)(=O)Nc2ccccc2C(=O)O)cc1OC,25.1 µM (active),inactive,,inactive,,,"-2.2% [at 17.1 µM, percent relative to cAMP agonist control]",-11.2% [at 30.8 µM],21.9% [at 30.8 µM]
CCc1nnc(NS(=O)(=O)c2ccc(Nc3ccc([N+](=O)[O-])c4nonc34)cc2)s1,42.6 µM (active),inactive,inactive,inactive,inactive,inactive,,,
CC1CCCCN1C(=O)COC(=O)c1cc([N+](=O)[O-])ccc1N1CCOCC1 (configuration not stated),inactive,inactive,inactive,inactive,inactive,inactive,,,
